These results are taken from PubChem BioAssay (NCI).

Test [1] can be described thus: NCI Yeast Anticancer Drug Screen. Data for the rad50 strain (AID 155).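 Further: 0% = growth of vehicle-only cultures of the same strain.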 The following applies: S. cerevisiae rad50 strain growth inhibition, active compounds read high. In a few lines: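 Compounds were tested on a yeast strain with an engineered DNA damage repair alteration; the reported value is growth inhibition normalised to vehicle treatment.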
A short description of test [2]: NCI Yeast Anticancer Drug Screen. Data for the mec2-1 strain (AID 157). The following applies: S. cerevisiae mec2-1 strain, active compounds read high. Put shortly:
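Using mec2-1 yeast: add compound, measure growth, express inhibition versus vehicle-treated cultures.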

Test [3] can be described thus: NCI Yeast Anticancer Drug Screen. Data for the sgs1 mgt1 strain (AID 161).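 Further: 0% = growth of cultures given vehicle only.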 The following applies: S. cerevisiae sgs1 mgt1 strain, active compounds read high. Put shortly: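 This yeast growth screen uses a strain with defined DNA-repair lesions; compound-treated growth is compared with vehicle-treated growth.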
The nature of test [4]: NCI Yeast Anticancer Drug Screen. Data for the cln2 rad14 strain (AID 165).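 Further: 0% = growth equal to vehicle treated cultures.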 The following applies: S. cerevisiae cln2 rad14 strain, active compounds read high. Put shortly: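 Yeast strain cln2 rad14, bearing defects in cell cycle control and DNA repair, serves as the test system; values reflect growth inhibition compared with vehicle.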
Test [5] in a line: NCI Yeast Anticancer Drug Screen. Data for the bub3 strain (AID 167). The following applies: S. cerevisiae bub3 mutant strain, active compounds read high. In a few lines: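 Growth of a checkpoint-deficient yeast mutant is measured after compound exposure. Values represent inhibition relative to vehicle.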
A short description of test [6]: NCI Yeast Anticancer Drug Screen. Data for the mlh1 rad18 strain (AID 175). The following applies: S. cerevisiae mlh1 rad18 strain growth inhibition, active compounds read high. In a few lines: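 Steps: expose repair-defective yeast to compound; measure growth; express inhibition against vehicle-treated controls.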
Where [7] appears, read: at 5.0 µM (retest, dose inferred, filed as 0.5).
Where [8] appears, read: at 50.0 µM (retest, dose inferred, filed as 5.0).

Molecules are shown by their SMILES. About 79,000 compounds went through this panel and 15% of them were active in at least one assay; those are over-represented in the sample as a whole. A number with no mark means an inactive call. The source made the active and inactive calls. No stated cut-off is given here; in the data, active means growth inhibition above about 70%; inactive means the rest.

Turning to `O=C(O)c1ccccc1-c1ccccc1C(=O)Nc1ccc2c(c1)Cc1cc(F)ccc1-2`, the growth inhibition in test [1] (setting [7]) was 22%; in test [1] (setting [8]), 97% (active); in test [1] (at 50.0 µM) it was 94.1% (active); in test [2] (setting [7]), -3%; in test [2] (setting [8]) it was 97% (active); in test [2] (at 50.0 µM), 97.5% (active). In addition, the growth inhibition was -8% in test [3] (setting [7]); 95% (active) in test [3] (setting [8]); 97.9% (active) in test [3] (at 50.0 µM); -19% in test [4] (setting [7]); 96% (active) in test [4] (setting [8]); 96.8% (active) in test [4] (at 50.0 µM). The growth inhibition was -27% in test [5] (setting [7]); 92% (active) in test [5] (setting [8]); 97.8% (active) in test [5] (at 50.0 µM); -2% in test [6] (setting [7]); 97% (active) in test [6] (setting [8]); 97.2% (active) in test [6] (at 50.0 µM).
Take `Cc1ccccc1N=Nc1c(C)nn(C(N)=S)c1-c1ccccc1`: the growth inhibition in test [1] (setting [7]) was 6%; in test [1] (setting [8]) it was 85% (active); in test [1] (at 50.0 µM) it was 95.2% (active); in test [2] (setting [7]), -15%; in test [2] (setting [8]), 96% (active); in test [2] (at 50.0 µM), 57.1%. Also, the growth inhibition is -5% in test [3] (setting [7]); 96% (active) in test [3] (setting [8]); 94.8% (active) in test [3] (at 50.0 µM); -6% in test [4] (setting [7]); 87% (active) in test [4] (setting [8]); -4.5% in test [4] (at 50.0 µM). For the same molecule, the growth inhibition in test [5] (setting [7]) was -3%; in test [5] (setting [8]), 97% (active); in test [5] (at 50.0 µM), 34.5%; in test [6] (setting [7]), 12%; in test [6] (setting [8]) it was 97% (active); in test [6] (at 50.0 µM), 96.3% (active).
Consider `COc1cccc2c1C(=O)c1c(O)c3c(c(O)c1C2=O)CC(O)(C(C)=O)CC3OC1OC(COC(C)=O)C(OC(C)=O)C(OC(C)=O)C1OC(C)=O` (configuration not stated), for which the growth inhibition in test [1] (setting [7]) was 5%; in test [1] (setting [8]) it was 58%; in test [1] (at 50.0 µM) it was 95.5% (active); in test [2] (setting [7]) it was 49%; in test [2] (setting [8]), 30%; in test [2] (at 50.0 µM), 97.5% (active). Further, the growth inhibition was 3% in test [3] (setting [7]); 33% in test [3] (setting [8]); 97.8% (active) in test [3] (at 50.0 µM); 5% in test [4] (setting [7]); 8% in test [4] (setting [8]); 97.2% (active) in test [4] (at 50.0 µM). For the same molecule, the growth inhibition in test [5] (setting [7]) was 2%; in test [5] (setting [8]), 83% (active); in test [5] (at 50.0 µM), 98.9% (active); in test [6] (setting [7]), 3%; in test [6] (setting [8]) it was 59%; in test [6] (at 50.0 µM), 98% (active).
On to `Cc1cc2nc(-c3ccccc3[N+](=O)[O-])[nH]c2cc1C`, for which the growth inhibition in test [1] (setting [7]) is -3%; in test [1] (setting [8]), 20%; in test [1] (at 50.0 µM) it was 21.6%; in test [2] (setting [7]), -7%; in test [2] (setting [8]) it was 7%; in test [2] (at 50.0 µM), -0.15%. For the same molecule, the growth inhibition was -6% in test [3] (setting [7]); 61% in test [3] (setting [8]); 41.1% in test [3] (at 50.0 µM); -3% in test [4] (setting [7]); -1% in test [4] (setting [8]); -73.7% in test [4] (at 50.0 µM). Further, the growth inhibition in test [5] (setting [7]) was 6%; in test [5] (setting [8]), 55%; in test [5] (at 50.0 µM), 16.3%; in test [6] (setting [7]), 2%; in test [6] (setting [8]), 56%; in test [6] (at 50.0 µM) it was 3.2%.
Turning to `CCCCCCCCN(CCCCCCCC)C(=O)C(C)O` (configuration not stated), the growth inhibition in test [1] (setting [7]) is 14%; in test [1] (setting [8]) it was 98% (active); in test [1] (at 50.0 µM), 98.7% (active); in test [2] (setting [7]), -2%; in test [2] (setting [8]) it was 98% (active); in test [2] (at 50.0 µM) it was 89.2% (active). Also, the growth inhibition is 20% in test [3] (setting [7]); 99% (active) in test [3] (setting [8]); 97.7% (active) in test [3] (at 50.0 µM); 9% in test [4] (setting [7]); 97% (active) in test [4] (setting [8]); 81.7% (active) in test [4] (at 50.0 µM). Also, the growth inhibition in test [5] (setting [7]) is 6%; in test [5] (setting [8]), 99% (active); in test [5] (at 50.0 µM) it was 97.5% (active); in test [6] (setting [7]), 27%; in test [6] (setting [8]), 98% (active); in test [6] (at 50.0 µM), 94% (active).
On to `CSc1nc2ccccc2s1`, for which the growth inhibition was -5% in test [1] (setting [7]); 8% in test [1] (setting [8]); 24.1% in test [1] (at 50.0 µM); -2% in test [2] (setting [7]); 3% in test [2] (setting [8]); 23.3% in test [2] (at 50.0 µM). In addition, the growth inhibition in test [3] (setting [7]) is -1%; in test [3] (setting [8]), 4%; in test [3] (at 50.0 µM) it was -19.4%; in test [4] (setting [7]) it was 4%; in test [4] (setting [8]), 0%; in test [4] (at 50.0 µM) it was 43.9%. In addition, the growth inhibition was -3% in test [5] (setting [7]); -1% in test [5] (setting [8]); -8.3% in test [5] (at 50.0 µM); -3% in test [6] (setting [7]); 5% in test [6] (setting [8]); 4.2% in test [6] (at 50.0 µM).
With `Cc1sc(N=Nc2c(O)[nH]c3ccccc23)nc1-c1ccccc1`, the growth inhibition in test [1] (setting [7]) was 20%; in test [1] (setting [8]) it was 31%; in test [1] (at 50.0 µM) it was -2%; in test [2] (setting [7]), 16%; in test [2] (setting [8]) it was 27%; in test [2] (at 50.0 µM), -2.15%. For the same molecule, the growth inhibition in test [3] (setting [7]) is 17%; in test [3] (setting [8]) it was 30%; in test [3] (at 50.0 µM) it was 19.9%; in test [4] (setting [7]) it was 14%; in test [4] (setting [8]), 19%; in test [4] (at 50.0 µM), 13.7%. Moreover, the growth inhibition in test [5] (setting [7]) is 24%; in test [5] (setting [8]) it was 60%; in test [5] (at 50.0 µM), -20.1%; in test [6] (setting [7]), 11%; in test [6] (setting [8]), 39%; in test [6] (at 50.0 µM) it was -26.4%.
Take `Cc1ccc(C(C)(C)C)c(O)c1O`: the growth inhibition was 4% in test [1] (setting [7]); 98% (active) in test [1] (setting [8]); 91.2% (active) in test [1] (at 50.0 µM); -18% in test [2] (setting [7]); 98% (active) in test [2] (setting [8]); 91.7% (active) in test [2] (at 50.0 µM). Moreover, the growth inhibition was 1% in test [3] (setting [7]); 52% in test [3] (setting [8]); 92.1% (active) in test [3] (at 50.0 µM); 8% in test [4] (setting [7]); 98% (active) in test [4] (setting [8]); 91.8% (active) in test [4] (at 50.0 µM). Also, the growth inhibition in test [5] (setting [7]) was -9%; in test [5] (setting [8]) it was 98% (active); in test [5] (at 50.0 µM) it was 91.4% (active); in test [6] (setting [7]) it was -25%; in test [6] (setting [8]) it was 97% (active); in test [6] (at 50.0 µM), 90.5% (active).
For the molecule `Cc1nc(N)sc1N=Nc1ccc(Cl)cc1Cl`, the growth inhibition is 4% in test [1] (setting [7]); 90% (active) in test [1] (setting [8]); 82.5% (active) in test [1] (at 50.0 µM); 1% in test [2] (setting [7]); 90% (active) in test [2] (setting [8]); 76.4% (active) in test [2] (at 50.0 µM). Besides, the growth inhibition was 4% in test [3] (setting [7]); 94% (active) in test [3] (setting [8]); 84.2% (active) in test [3] (at 50.0 µM); 2% in test [4] (setting [7]); 48% in test [4] (setting [8]); 84.3% (active) in test [4] (at 50.0 µM). For the same molecule, the growth inhibition in test [5] (setting [7]) was 1%; in test [5] (setting [8]) it was 55%; in test [5] (at 50.0 µM) it was 81.7% (active); in test [6] (setting [7]), 16%; in test [6] (setting [8]), 97% (active); in test [6] (at 50.0 µM) it was 93.4% (active).
